Only some compounds are listed: those with a hit (about 7.9% of all), similar ones and a draw of the others.
PLAP act = PLAP enzyme activators, biochemical, luminescence, HTS; Alkaline phosphatase, placental type (Homo sapiens), P05187; purified PLAP enzyme, luminescent substrate read-out; stronger effect = higher value; activation fold at 20 µM; 96,000 tested, 1.2% active; AID 696, 2007; in the data active means activation fold above about 2
M1 antagonist = antagonists of rat M1 muscarinic receptor; 64,000 tested, 3.4% active; B-score at 10 µM; Muscarinic acetylcholine receptor M1 (Rattus norvegicus), P08482; CHO-M1 cells, Fluo-4 calcium, ACh EC80 antagonist mode; stronger effect = lower value;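 active means calcium fluorescence response, raw or row-and-column corrected B-score, differing from the plate sample mean either way at a set confidence level, mostly lower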
Her2 expr inh = inhibitors of Her2 protein expression, primary screen, SKBR-3 cells, AlphaScreen, 66K library; Receptor tyrosine-protein kinase erbB-2 (Homo sapiens), P04626; SKBR-3 HER2 protein level, 18-24 h; stronger effect = lower value; HER2 level % of control, % at 10 µM; 65,000 tested, 0.69% active; AID 645, 2007;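 active means HER2 level under 5% of the carrier-only control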;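 further: 100% = DMSO carrier and 0% = 500 nM PU-H71 HSP90 inhibitor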
Cav3 T inh = Cav3.2 calcium influx blockers – cell-based, Fluo-4 calcium fluorescence, FDSS, MLSMR library, primary screen; B-score at 10 µM; Cav3.2-expressing cells; stronger effect = lower value; 100,000 tested, 4% active; Voltage-dependent T-type calcium channel subunit alpha-1H (Homo sapiens), O95180; AID 449739, 2010;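 active means single-dose well whose peak fluorescence ratio is a statistical outlier from its plate by either plate-standardised score or position-corrected B-score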
Target sequence (O95180 whole entry, looked up): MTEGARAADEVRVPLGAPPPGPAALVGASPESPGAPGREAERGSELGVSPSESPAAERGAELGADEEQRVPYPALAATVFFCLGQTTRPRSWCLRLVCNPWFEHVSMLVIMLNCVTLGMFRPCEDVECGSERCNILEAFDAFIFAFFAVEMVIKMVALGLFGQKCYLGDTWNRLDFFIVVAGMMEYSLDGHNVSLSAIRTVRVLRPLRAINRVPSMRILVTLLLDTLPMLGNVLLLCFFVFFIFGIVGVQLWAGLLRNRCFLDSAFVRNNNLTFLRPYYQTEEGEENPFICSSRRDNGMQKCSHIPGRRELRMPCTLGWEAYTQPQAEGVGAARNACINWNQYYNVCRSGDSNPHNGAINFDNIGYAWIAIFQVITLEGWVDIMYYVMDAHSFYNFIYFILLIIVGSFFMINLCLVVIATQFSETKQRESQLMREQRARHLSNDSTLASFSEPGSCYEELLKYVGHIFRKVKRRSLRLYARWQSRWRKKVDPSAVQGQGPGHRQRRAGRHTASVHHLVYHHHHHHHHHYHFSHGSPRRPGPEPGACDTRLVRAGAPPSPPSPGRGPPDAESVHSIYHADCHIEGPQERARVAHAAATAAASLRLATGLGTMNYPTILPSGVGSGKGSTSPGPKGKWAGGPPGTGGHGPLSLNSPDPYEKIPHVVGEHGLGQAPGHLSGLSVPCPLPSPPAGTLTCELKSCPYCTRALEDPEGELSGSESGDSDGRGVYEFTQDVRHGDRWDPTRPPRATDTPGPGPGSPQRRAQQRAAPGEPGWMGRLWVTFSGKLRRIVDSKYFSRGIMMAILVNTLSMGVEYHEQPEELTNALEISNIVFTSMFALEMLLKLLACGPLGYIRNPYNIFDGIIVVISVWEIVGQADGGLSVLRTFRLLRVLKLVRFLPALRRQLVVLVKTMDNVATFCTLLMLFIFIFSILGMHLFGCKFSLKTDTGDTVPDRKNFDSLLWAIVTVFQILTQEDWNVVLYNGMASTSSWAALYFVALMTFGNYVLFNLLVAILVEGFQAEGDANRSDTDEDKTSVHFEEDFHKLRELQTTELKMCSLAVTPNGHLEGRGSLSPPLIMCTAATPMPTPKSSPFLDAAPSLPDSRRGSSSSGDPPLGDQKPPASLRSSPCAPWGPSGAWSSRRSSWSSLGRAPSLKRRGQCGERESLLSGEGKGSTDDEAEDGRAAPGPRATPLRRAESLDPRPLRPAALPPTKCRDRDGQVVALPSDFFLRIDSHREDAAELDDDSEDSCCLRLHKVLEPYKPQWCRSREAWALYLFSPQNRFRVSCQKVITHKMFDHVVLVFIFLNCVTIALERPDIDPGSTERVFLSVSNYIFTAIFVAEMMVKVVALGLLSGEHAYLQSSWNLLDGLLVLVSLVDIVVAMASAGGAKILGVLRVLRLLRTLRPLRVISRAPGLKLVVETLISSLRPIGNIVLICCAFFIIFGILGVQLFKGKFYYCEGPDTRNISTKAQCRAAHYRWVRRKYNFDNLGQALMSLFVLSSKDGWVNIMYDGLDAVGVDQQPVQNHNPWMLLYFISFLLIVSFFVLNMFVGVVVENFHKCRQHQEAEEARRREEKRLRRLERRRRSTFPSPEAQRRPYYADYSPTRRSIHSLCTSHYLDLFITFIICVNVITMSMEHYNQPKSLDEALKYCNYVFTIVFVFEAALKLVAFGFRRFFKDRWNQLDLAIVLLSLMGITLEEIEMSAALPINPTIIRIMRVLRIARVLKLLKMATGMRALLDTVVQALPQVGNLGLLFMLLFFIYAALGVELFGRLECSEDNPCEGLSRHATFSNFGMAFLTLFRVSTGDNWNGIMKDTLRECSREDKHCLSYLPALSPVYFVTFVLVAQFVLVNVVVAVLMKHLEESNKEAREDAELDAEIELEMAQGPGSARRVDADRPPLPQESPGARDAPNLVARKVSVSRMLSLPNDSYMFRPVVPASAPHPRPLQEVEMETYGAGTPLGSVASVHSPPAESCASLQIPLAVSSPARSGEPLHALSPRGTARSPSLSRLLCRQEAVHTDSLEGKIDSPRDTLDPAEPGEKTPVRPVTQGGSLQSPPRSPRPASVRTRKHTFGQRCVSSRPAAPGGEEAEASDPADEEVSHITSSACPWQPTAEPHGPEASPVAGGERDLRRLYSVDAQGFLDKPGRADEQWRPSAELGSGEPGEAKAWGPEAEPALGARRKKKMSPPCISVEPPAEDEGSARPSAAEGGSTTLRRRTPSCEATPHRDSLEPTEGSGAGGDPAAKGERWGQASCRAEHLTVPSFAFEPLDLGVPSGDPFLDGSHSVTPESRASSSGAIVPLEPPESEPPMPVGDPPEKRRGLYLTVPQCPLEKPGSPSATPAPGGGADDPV
M1 agonist = M1 muscarinic receptor agonists, primary screen, CHO-M1 cells, Fluo-4 calcium, agonist mode. B-score at 10 µM. 64,000 tested, 3% active. Fluo-4 calcium fluorescence; stronger effect = higher value. Muscarinic acetylcholine receptor M1. AID 626, 2007;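 active means fluorescence rise, raw or as B-score row- and column-corrected plate score, outside the 99.7% band of its plate's samples, either direction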
An asterisk follows results filed as active; . = no result given.

SMILES | PLAP act | M1 antagonist | Her2 expr inh | Cav3 T inh | M1 agonist
COc1ccc(-c2[nH]ncc2/C=N\NS(=O)(=O)c2ccc(Cl)cc2)cc1 | 1.1 | . | . | -2 | .
Cc1ccc(S(=O)(=O)c2c(N)n(NC(=O)c3ccco3)c3nc4ccccc4nc23)cc1 | 0.8 | -0.36 | 123 | -5.5* | -0.19
COc1ccc2c(c1)C(C)CC(C)(C)N2C(=O)CSc1nc2ccccc2s1 (centres undefined) | 0.9 | . | . | -7.6* | .
Cc1ccc2cc(CN(Cc3nnnn3C3CCCCC3)CC3CCCO3)c(=O)[nH]c2c1 (centres undefined) | 1.5 | 1.2 | 107 | -2.6* | -0.32
Cc1cc(C(=O)CSc2nnc(Nc3ccccc3F)s2)c(C)n1CC1CCCO1 (centres undefined) | 1.9 | -1.2 | 82 | -6.9* | 1.6
c1ccc2c(c1)[nH]c1c(N3CCC4(CC3)OCCO4)ncnc12 | 0.8 | -1.3 | 62 | 0.53 | 1.4
CCCCOC(=O)c1ccc(NC(=O)CSCc2n[nH]c(=O)[nH]2)cc1 | 2.1* | -0.19 | 112 | 0.028 | 0.62
CCn1c(SCC(=O)N2CCCc3ccccc32)nnc1-c1ccoc1C | . | . | . | 1 | .
CC(=O)Nc1ccc(S(=O)(=O)NC2(C(F)(F)F)NC(=O)N(C3CCCCC3)C2=O)cc1 (centres undefined) | 1.6 | . | . | 1.4 | .
CCCCCCNC(=O)Cc1nc2nc(C)cc(C)n2n1 | 1.1 | 0.66 | 110 | -3.2 | -0.39
Cc1cccc(S(=O)(=O)c2c(N)n(Cc3ccco3)c3nc4ccccc4nc23)c1 | 1.9 | 1.1 | 77 | -2.5 | 0.038
COC(=O)c1cccc(NC(=O)c2ccc(S(=O)(=O)N3CCN(C)CC3)cc2)c1 | 1.5 | -0.43 | 99 | 0.86 | 0.56
COc1ccc(Cl)cc1N(C)C(=O)CCc1nc(-c2ccc(C)cc2)no1 | 1.6 | 0.11 | 97 | -5.7* | -0.05
CN1CCC23c4ccccc4NC1C21CCN(C)C3Nc2ccccc21 | . | . | . | 0.094 | .
c1ccc(-c2nc3ccccn3c2NCc2ccc3c(c2)OCO3)cc1 | 0.6 | . | . | -4.2* | .
COc1cccc(C2C3(C#N)C(N)=NC(OC)(OC)C23C#N)c1 (centres undefined) | 1.1 | . | . | -0.36 | .
CC(=O)N1CCC2(CC1)CC(=O)c1cc(Cl)ccc1O2 | . | . | . | 0.47 | .
O=C(CCc1ccccc1)NNC(=S)NC(=O)c1ccc(Cl)cc1 | 0.8 | . | . | -3.7* | .
CC(C)CNC(=O)c1cccc(NC(=O)c2ccc(NC(=O)c3ccco3)cc2)c1 | 0.8 | 1.4* | 60 | -2.8 | 0.6
COc1ccc(OC)c2c1C(=O)c1ccccc1C2=O | 0.7 | . | . | -8.9* | .
CCn1c(SCC(=O)N(C(C)C)C(C)C)nnc1-c1cc2ccccc2cc1O | 2* | -2.4 | 67 | 0.44 | 1.1
COc1ccc(Cc2nc(C(=O)Nc3ccccc3)cs2)cc1 | 0.9 | . | . | -3.8* | .
CN(C)c1nc(NCc2ccccc2)nc(SCC(=O)Nc2ccccc2)n1 | 0.9 | . | . | -0.62 | .
N#Cc1c(-c2ccco2)nc(SCc2ccc(F)cc2)[nH]c1=O | 0.9 | 0.43 | 105 | -4.5* | -0.11
CS(=O)(=O)c1ccc(Sc2nc3ccccc3[nH]2)c([N+](=O)[O-])c1 | 1.6 | . | . | 1.3 | .
SMILES | PLAP act | M1 antagonist | Her2 expr inh | Cav3 T inh | M1 agonist
Cn1c(C(=O)NC2CCCCC2)cc2sccc21 | 1 | -0.32 | 113 | -0.29 | -0.19
[N-]=[N+]=CC(=O)c1ccnc(C(=O)C=[N+]=[N-])c1 | 0.9 | 1.6* | 135 | -0.91 | -0.38
COC(=O)c1ccccc1NC(=O)c1ccccc1N(C)S(C)(=O)=O | 1 | 0.14 | 126 | . | 0.44
CC(O)CCc1nc2ccc(C(=O)O)cc2[nH]1 (centres undefined) | 1 | -0.086 | -19* | . | -0.42
CCc1nnc(NC(=O)CSc2nnc(C)n2Cc2ccccc2)s1 | . | . | . | 0.74 | .
CCC(C(=O)NC1CCCC1)N(C(=O)Cn1nnc(-c2ccc(C)cc2)n1)C1CCCC1 (centres undefined) | . | . | . | -6.5* | .
Cc1ccc(NC(=O)C(Cc2ccccc2)N2C(=O)C3C4CCC(C4)C3C2=O)cc1Cl (centres undefined) | 1.2 | . | . | -5.8* | .
O=C(CN1CCN(C(c2ccccc2)c2ccccc2)CC1)NC(=O)NCc1ccco1 | 1.3 | -0.51 | 98 | -5.1* | -3.2*
CSc1ncccc1C(=O)OCC(=O)N(C)C1CCS(=O)(=O)C1 (centres undefined) | 0.9 | . | . | -0.16 | .
CCOC(=O)N1CCN(C(=O)CCCn2c(=S)[nH]c3ccc(Br)cc3c2=O)CC1 | 2* | . | . | 2.4 | .
